# FLuc inh-1: Photinus pyralis luciferase inhibition; purified P. pyralis luciferase, luminescence, biochemical; Potency, µM (titrated, usually from 115 µM), hits mostly inhibitors; 2.5% of 76,000 active; AID 1347043; further: on the % scale 0 is the no-effect control and ±100 the full control effect; nearly all actives have a fitted effect of over 65% in size
# Target sequence (P08659 whole entry, looked up): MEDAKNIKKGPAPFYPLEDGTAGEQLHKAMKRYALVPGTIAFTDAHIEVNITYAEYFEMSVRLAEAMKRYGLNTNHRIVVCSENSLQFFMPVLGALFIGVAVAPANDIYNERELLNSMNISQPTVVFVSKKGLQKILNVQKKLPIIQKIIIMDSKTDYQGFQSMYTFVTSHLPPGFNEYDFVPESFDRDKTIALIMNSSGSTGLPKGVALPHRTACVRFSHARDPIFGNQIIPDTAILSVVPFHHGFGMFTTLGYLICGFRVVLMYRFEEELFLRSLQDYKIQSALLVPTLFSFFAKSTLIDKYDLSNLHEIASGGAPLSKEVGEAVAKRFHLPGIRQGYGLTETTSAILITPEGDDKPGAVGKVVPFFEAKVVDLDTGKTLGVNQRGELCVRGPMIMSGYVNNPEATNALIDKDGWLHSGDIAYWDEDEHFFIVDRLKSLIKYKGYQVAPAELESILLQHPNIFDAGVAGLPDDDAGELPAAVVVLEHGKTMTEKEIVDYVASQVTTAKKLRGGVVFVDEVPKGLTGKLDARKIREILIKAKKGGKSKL
#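 FLuc 10nM, D-luciferin 10uM, ATP 10uM, Mg acetate 10mM, Tris acetate pH 7.5, Tween/BSA; cpd qHTS; enzyme added last; CCD luminescence.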
# NIH3T3 tox: NIH 3T3 cell cytotoxicity | NIH 3T3 viability, CellTiter-Glo ATP luminescence, 48-72 h | Potency, µM (titrated, usually from 96.7 µM), for inactives: at the highest dose activity change, negative = cytotoxicity, actives largely listed as inhibitors | 4.3% of 94,000 active; further: on the % scale 0 is the no-effect control and ±100 the full control effect; nearly all actives have a fitted effect of over 55% in size
#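 Viability of NIH 3T3 cells after 48 or 72 hr compound treatment at 37 °C was assessed by CellTiter-Glo, with luminescence imaged following a 10 min room-temperature step.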
# HEK cytotox: kills HEK 293 cells. HEK 293 viability, ATP luminescence (CellTiter-Glo), 48-72 h. Potency, µM (doses to about 115 µM), for the others: top-dose activity change, negative = cytotoxicity, actives largely listed as inhibitors. 6.6% of 94,000 active; further: on the % scale 0 is the no-effect control and ±100 the full control effect; nearly all actives have a fitted effect of over 60% in size
#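 Read-out: CellTiter-Glo ATP luminescence. Cells: HEK 293, 250 cells/well. Exposure: 48 or 72 hr, 37 degree Celsius.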
# NPR1 antag: antagonists of human natriuretic peptide receptor Npr1. P16066. HEK293 hNpr1 GloSensor cGMP, ANP-stimulated luminescence. Potency, µM (highest dose often 46.3 µM), inactives show at the highest dose activity change, negative = inhibition, hits mostly inhibitors. 1.6% of 76,000 active. AID 1347048; calls by dose curve; further: on the % scale 0 is the no-effect control and ±100 the full control effect; nearly all actives have a fitted effect of over 60% in size
#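 Compound pre-incubated 30 min at room temperature on GloSensor-loaded HEK293 cells stably carrying hNpr1 and the pGS-40F cGMP biosensor. Stimulation uses hNppA at 0.1 nM final; luminescence is taken at baseline and 20 min post-agonist.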
# GPT2 inh: GPT2 alanine aminotransferase inhibition; Potency, µM (titrated, usually from 57.7 µM), inactives show at the top dose activity change, negative = inhibition, most hits filed as inhibitors; Recombinant GPT2, coupled pyruvate oxidase/HRP Amplex Red fluorescence; 0.25% of 100,000 active; further: on the % scale 0 is the no-effect control and ±100 the full control effect; nearly all actives have a fitted effect of over 60% in size
#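 Recombinant GPT2 (10ng/uL) with 250uM a-KG and 2mM L-alanine, 30 min at room temperature, in HEPES pH 7.5 buffer. Pyruvate detected by pyruvate oxidase/HRP/Amplex Red fluorescence after 30 min in the dark; AOA (50uM) as positive control.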
# FLuc SDR -ATP: stabilizes firefly luciferase without ATP; shares compounds with FLuc inh-1; Purified FLuc-C-HiBiT, Nano-Glo HiBiT luminescence, no ATP; Potency, µM (highest dose often 32.7 µM), for inactives: top-dose activation (signal gain), actives largely listed as activators; 7.8% of 1,300 active; AID 1963318; further: nearly all actives have a fitted effect of over 55% in size
# FLuc SDR ATP: binders stabilizing firefly luciferase, plus ATP; shares compounds with FLuc inh-1; purified FLuc-C-HiBiT + ATP, HiBiT complementation luminescence; Potency, µM (doses to about 32.7 µM), inactives show at the top dose activation (gain of signal), usual class: activators; 8.7% of 1,300 active; AID 1963319;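 further: signal reports ligand binding via conformational change of the enzyme rather than luciferase catalysis; % of control where 0% means no effect; nearly all actives have a fitted effect of over 55% in size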
# FLuc inh-2: blocks firefly luciferase enzymatic activity; shares compounds with FLuc inh-1; purified FLuc-C-HiBiT enzyme, luciferin luminescence; Potency, µM (top dose mostly 32.7 µM), for inactives: at the highest dose activity change, negative = inhibition, actives largely listed as inhibitors; 42% of 1,300 active; further: on the % scale 0 is the no-effect control and ±100 the full control effect; nearly all actives have a fitted effect of over 70% in size
# Starred values were filed as active, the others as inactive; i = inactive; ? = inconclusive; / = no result shown; [ ] = another dose, or the depositor's remark. A selection: hits, their analogues and other compounds. The true share with any hit is near 10%. Unless noted, the call rests on the fitted dose curve; in most records, active means well fitted curve in the direction sought with a large enough effect; inconclusive means small, poorly fitted or top-dose-only effect, or another doubt; inactive means no such curve, though single readings can be large; an effect the other way counts as inactive or inconclusive. Potency means the concentration at half of the fitted maximal effect.
SMILES,FLuc inh-1,NIH3T3 tox,HEK cytotox,NPR1 antag,GPT2 inh,FLuc SDR -ATP,FLuc SDR ATP,FLuc inh-2
Cc1ccc(-n2nc(C)c([C@@H]3C=C[C@@H](NC(=O)NCc4ccccc4)C3)c2C)cc1Cl,7.9µM*,?,-23%[172 µM],?,?,19%[49.3 µM],?,?
O=[S+]([O-])(c1ccccc1)N1CCn2c(nnc2-c2ccccc2)C1,i,-11%,-1%,0%,?,/,/,/
O=C(C1CCCC1)N1CCC(Oc2cnc3c(ccn3-c3cncnc3)c2)CC1,i,?,?,1%[70.6 µM],0%[88.5 µM],/,/,/
Nc1nc2c([nH]c(=S)n2C2OC(CO)C(O)C2O)c(=O)[nH]1 (stereo not given),/,/,/,/,/,0%,-1%,2.5µM*
COCCn1ccc2ccc(C(=O)NC3CCCc4c3[nH]c3ccccc43)cc21 (stereo not given),i,?,?,1%,-4%,/,/,/
CS(=O)(=O)N1CCCN(C(=O)Cc2ccc(OC(F)(F)F)cc2)c2ccccc21,i,?,?,-1%,i,/,/,/
Cc1ccc(-c2cc3c(=O)n(CCNC(=O)Cc4cccc(F)c4)ccn3n2)c(C)c1,3.5µM*,?,?,-27%,i,?,?,5.6µM*
Cc1csc(NC(=O)c2nc3c(o2)CCN(Cc2ccccc2F)CC3)n1,4.5µM*,?,?,-21%[70.6 µM],-14%[88.5 µM],?,18%[49.3 µM],?
O=C(NC1CCN(c2ccnc3ccnn23)C1)C1CCCC1 (stereo not given),/,?,?,/,-8%[88.5 µM],/,/,/
COc1ccc2c3c1CN(S(C)(=O)=O)CC3=CC(C)(C)CO2,/,?,-16%,/,/,/,/,/
CCCCNC(=O)C1CCN(C(=O)c2ncn3c2COC(c2ccccc2)C3)CC1 (stereo not given),7.1µM*,2%,-2%,2%,i,14%,?,?
CCCNC(=O)c1cccc2c1CCN2C(=O)Nc1cccc(C)c1,5µM*,5%,?,-23%,-5%,?,3.5µM*,2.5µM*
CC(=O)Nc1ccc(NC(=O)c2cc(-c3ccc4c(c3)OCCO4)on2)cc1,/,/,/,/,/,?,?,0.62µM*
O=C1CC2(CCN(CC3CC3)CC2)Oc2ccccc21,7.9µM*,?,?,35µM*,-1%[88.5 µM],17%[49.3 µM],?,?
Cc1oc(-c2cccc(C(F)(F)F)c2)nc1CN(C)Cc1cnn(C)c1,i,-30%,?,-1%,-22%[11.5 µM],/,/,/
Cc1ccc2nc(CO[C@H]3CN(CC4CC4)C[C@H]3F)[nH]c2c1,i,-7%[138 µM],-21%[172 µM],-12%[70.6 µM],i,/,/,/
O=C(O)C1(Oc2ccc3ccccc3c2)CCN(c2ncnc3nc[nH]c23)CC1,i,-2%,-15%,14%,3%,11%,12%,-12%
COc1cc(CN2CCC(C)(NC(C)=O)CC2)cc(NCc2ccccc2)c1,i,-10%[138 µM],?,2%[70.6 µM],0%[88.5 µM],/,/,/
COCCNC(=O)C1CCN(c2nccc(Nc3ccc(C)cc3)n2)CC1,/,?,?,/,i,/,/,/
Cc1ccc(-n2ncc3c(N4CCCCCC4)ncnc32)cc1Cl,/,/,/,/,/,?,?,0.7µM*
CNC(=O)c1cc(C2CC2)nc2onc(C3CCN(C(=O)COC)CC3)c12,/,i,i,/,/,/,/,/
COc1ccc(CCNC(=O)c2ccc3c(c2)N(C)C2CCCN2C3=O)cc1OC (stereo not given),i,-22%,-13%,-14%,i,/,/,/
COc1ccc2cc1Nc1ccc(cc1)C[C@H](NCc1cccc(O)c1)C(=O)N(C)[C@@H](C(=O)Nc1ccccc1)C2,i,?,?,-30%,-21%,/,/,/
O=C(CC[C@@H]1CNC(=O)[C@@H]2C[C@H](NC(=O)Nc3ccc(F)cc3F)CN12)NCc1ccc(F)cc1,i,-1%,0%,-1%,3%,/,/,/
Cc1noc(C)c1[S+](=O)([O-])N1CCCC1C(=O)N1CCC(N2Cc3cccn3C2=O)CC1 (stereo not given),/,-12%,i,/,i,/,/,/
SMILES,FLuc inh-1,NIH3T3 tox,HEK cytotox,NPR1 antag,GPT2 inh,FLuc SDR -ATP,FLuc SDR ATP,FLuc inh-2
Oc1cc(-c2nc3ccccc3s2)cc2c1OCCN(Cc1cccn1-c1nccs1)C2,/,/,/,/,/,16%,9%,-5%
COC(=O)c1c(-c2cccs2)csc1NC(=O)c1ccc(Br)cc1,/,/,/,/,/,5%,4%,11µM*
O=C(NCc1ccccc1Cl)C1CCN(C(=O)c2ncn3c2COC(c2ccccc2)C3)CC1 (stereo not given),14µM*,1%,13%,-14%,?,12%,?,?
COc1ccc(Cl)cc1-c1ccc2c(c1)C(=O)N1CCN(C(=O)c3cccs3)C[C@@H]1C(=O)N2,i,-28%,?,-16%,-4%,/,/,/
c1cc(CN2CC(Oc3ccc4c(c3)OCO4)C2)cs1,/,-8%,-7%,/,i,/,/,/
CCOc1cccc(NC(=O)CSc2ncc(-c3ccccc3)[nH]2)c1,/,/,/,/,/,21%,14%,-16%
Nc1nc2c([nH]c(=O)n2C2OC(CO)C(O)C2O)c(=O)[nH]1 (stereo not given),/,/,/,/,/,14%,8%,0%
N#Cc1ccc(CN2CCc3nc(N4CCc5ccccc5C4)[nH]c(=O)c3CC2)cc1,i,-3%,-14%,-12%,i,/,/,/
O=c1oc2c(CN3CCCC3)c(O)ccc2cc1-c1ccccc1,/,/,/,/,/,13%,12%,-4%
COCc1ccccc1-c1cn(C)c(=O)n2cc(COc3ccc(Cl)cc3)nc12,i,?,?,?,-27%[88.5 µM],/,/,/
Cc1ncoc1C(=O)N1CCCC(c2nnnn2C)C1 (stereo not given),i,-10%,-1%,5%,0%,/,/,/
O=C(c1cnc2c(c1)N(C(=O)CCc1ccccc1)CCC2)N1CCN(Cc2ccccc2)CC1,i,-13%,?,-1%,i,/,/,/
CCCC(=O)N1CCC(N2C(=O)N(Cc3cccnc3)CC23CCOC3)CC1 (stereo not given),/,?,-7%,/,-12%,/,/,/
O=C(c1cccs1)N1CCC(N2CC(OCC3CC3)C23CCCCC3)CC1 (stereo not given),i,-24%,-26%,2%,i,/,/,/
O=C(O)CCC1CCN(c2cc(NC3CC3)ncn2)CC1,5µM*,-12%,5%,0%,i,16%,3.9µM*,3.1µM*
O=C(CSc1nccn1Cc1ccco1)Nc1ccc(OC(F)(F)F)cc1,/,/,/,/,/,13%,11%,?
CCc1ccc(NC(=O)Cn2c(=O)c(-c3noc(CC)n3)c3n(c2=O)CCCC3)cc1,i,?,?,1%,-5%,/,/,/
COc1ccc(C2=NOC3(CCCN([S+](=O)([O-])c4cccs4)C3)C2)cc1 (stereo not given),/,-17%,?,/,-3%,/,/,/
CC(=O)Nc1ccc(CN2CCCC23Cc2ccccc2CN(C(C)=O)C3)cc1 (stereo not given),/,-29%,?,/,-1%,/,/,/

# Source: PubChem
